In all, about 220,000 compounds went through this assay and about 830 (0.38%) were called active.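 Rule for the calls: active = compound inhibiting the enzyme by more than half at any dose during confirmatory dose-response retesting; inconclusive = strong single-dose inhibitors picked by rank but not retested; inactive = the rest.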 A selection follows. Entries with a potency or affinity are not part of this list.

Sequence of Leucine aminopeptidase (Plasmodium falciparum (isolate 3D7)) (Q8IL11 whole entry, looked up): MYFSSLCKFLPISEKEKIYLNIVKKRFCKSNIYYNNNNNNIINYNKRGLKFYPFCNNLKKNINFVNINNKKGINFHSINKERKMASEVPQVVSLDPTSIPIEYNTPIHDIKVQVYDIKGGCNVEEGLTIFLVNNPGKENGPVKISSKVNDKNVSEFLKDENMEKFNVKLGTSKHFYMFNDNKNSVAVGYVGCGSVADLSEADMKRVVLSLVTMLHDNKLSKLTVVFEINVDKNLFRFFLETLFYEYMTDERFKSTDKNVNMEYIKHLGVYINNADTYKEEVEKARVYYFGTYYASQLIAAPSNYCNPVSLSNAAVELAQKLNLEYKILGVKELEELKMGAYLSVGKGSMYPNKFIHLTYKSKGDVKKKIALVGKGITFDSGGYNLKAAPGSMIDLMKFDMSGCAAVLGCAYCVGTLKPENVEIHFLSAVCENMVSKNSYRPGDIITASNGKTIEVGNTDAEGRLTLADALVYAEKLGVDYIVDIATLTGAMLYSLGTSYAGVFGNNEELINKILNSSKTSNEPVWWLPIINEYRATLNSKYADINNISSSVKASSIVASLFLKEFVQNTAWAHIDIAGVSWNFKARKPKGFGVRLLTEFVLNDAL

The test has as its target Leucine aminopeptidase (Plasmodium falciparum (isolate 3D7)) (UniProt Q8IL11). The test can be described thus: P. falciparum M17LAP inhibitors, primary screen, biochemical, fluorogenic H-Leu-NHMec substrate, 1536-well (AID 1619).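 Note: plate controls were full reaction with DMSO carrier for no effect and no enzyme background for full effect.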 To be noted: recombinant M17LAP, H-Leu-NHMec fluorogenic kinetic assay; at 30 µM; hits give high values.
For `CC(C)[C@H](NC(=O)[C@H](CCCN=C(N)N)NC(=O)NC(Cc1ccccc1)C(=O)O)C(=O)NC(C=O)CCCN=C(N)N` (stereo partly specified), the inhibition (commonly the drop in the measured response relative to a control, in per cent) is 6.32% (inactive).
The value for `O=c1[nH]c(-c2ccc3c(c2)OCO3)nc2c1sc(=S)n2-c1ccccc1` was -0.6% (inactive).
Turning to `Cc1cc(C(=O)O)ccc1-c1ccc(/C=C2\NC(=O)N(Cc3ccc(F)cc3)C2=O)o1`, the inhibition is 0.19% (inactive).
The value for `Cc1ccc(CN2C(=O)N/C(=C\c3ccc(-c4ccc(C(=O)O)cc4C)o3)C2=O)cc1` was 4.73% (inactive); that for `Nc1cnc(CNc2ccccc2Cl)cn1` was 4.54% (inactive); that for `CCn1c(N2CCN(S(=O)(=O)c3ccc(F)cc3)CC2)nc2ccccc21` was 2.95% (inactive).
On to `CC(=O)Nc1ccc(NC(=O)COC(=O)c2n[nH]c3ccccc23)cc1`, for which the inhibition was 2.47% (inactive).
The value for `Nc1nonc1-c1nc2ccccc2n1CC(=O)N/N=C/c1ccc(-c2cccc(C(=O)O)c2)o1` was 31.4% (inactive).
For `Nc1nonc1-c1nc2ccccc2n1CC(=O)N/N=C\c1ccc(-c2ccc(Cl)cc2)o1`, the inhibition was 3.34% (inactive).
Under `COc1cccc(C(=O)COC(=O)C(C)N2C(=O)C3C4C=CC(C4)C3C2=O)c1` (stereo unspecified) stands 4% (inactive); under `CC1CCc2nc(NCCO)nc(C(F)(F)F)c2C1` (stereo unspecified), 7.69% (inactive).
Under `COc1ccccc1CCc1nnc(CCC(=O)N(C)Cc2ccncc2C)o1` stands -1.17% (inactive).
Turning to `Cc1ccc2oc(=S)n(C)c2c1`, the inhibition is 3.68% (inactive).
The value for `O=C(CSc1nnc(-c2ccc(O)cc2)n1Cc1ccco1)c1ccccc1` was 5.35% (inactive); that for `CCOC(=O)c1c(NC(=S)Nc2ccc(F)cc2)sc2c1CCC2` was 6.14% (inactive).
The value for `CCOC(=O)c1c(NC(=S)Nc2ccccc2)sc(C)c1C` was 26.5% (inactive).
In the case of `CCOC(=O)c1c(NC(=S)Nc2ccc(Cl)cc2)sc(C)c1C`, the inhibition was 12.6% (inactive).
As to `NC(=O)c1c(NC(=S)Nc2ccccc2)sc2c1CCCC2`, the inhibition is 16.9% (inactive).
`OCCN1CCN(c2nc(-c3ccccc3)nc3c2oc2ccccc23)CC1`: the inhibition was 7.26% (inactive).
The value for `CNC(=O)N(C1=NCC(C)(C)S1)c1ccc(F)c(Cl)c1` was -9.97% (inactive); that for `O/N=C/c1ccc(OCc2ccccc2)c(Br)c1` was 6.58% (inactive); that for `CSc1ccc(/C=N/Nc2ccc(Cl)c(C(=O)O)c2)cc1` was 12.6% (inactive).
For `O/N=C/c1ccc(OCc2ccccc2)c(Cl)c1`, the inhibition is 13.4% (inactive).
Regarding `COc1cc(/C=N/Nc2ccc3ccccc3c2)ccc1OC(=O)c1ccco1`, the inhibition was 0.98% (inactive).
Under `COc1cc(/C=N/Nc2ccccc2)ccc1OC(=O)c1cccs1` stands 1.12% (inactive); under `COc1cc(/C=N/Nc2cccc(C)c2)ccc1OC(=O)c1ccco1`, -4.8% (inactive).
The value for `O=C(O)c1cc(N/N=C/c2ccncc2)ccc1Cl` was 18.2% (inactive); that for `COc1cc(/C=N/Nc2ccc(Cl)cc2)ccc1OC(=O)c1cccs1` was 4.49% (inactive); that for `O=[N+]([O-])c1ccc(C[n+]2cccc3ccccc32)cc1` was 1.34% (inactive).
Under `O=C(CN1CCCCC1CO)c1ccc(OC(F)F)cc1` (stereo unspecified) stands 6.93% (inactive).
As for `Cc1cc(NC(=O)CSc2ncnc3c2cnn3-c2cccc(Cl)c2)no1`, the inhibition is 1.8% (inactive).
Under `CCn1cc(Br)c(C(=O)NC(C)c2ccccc2)n1` (stereo unspecified) stands -36.5% (inactive); under `Cc1csc(NC(=O)C2CCN(S(=O)(=O)c3ccc4c(c3)oc(=O)n4C)CC2)n1`, 8.23% (inactive); under `CC(C)(C)C(=O)N1N=C(c2cccc(NS(C)(=O)=O)c2)CC1c1cccs1` (stereo unspecified), 29.7% (inactive).
Consider `O=C(CCNS(=O)(=O)c1cccs1)Nc1nccs1`, for which the inhibition was -0.31% (inactive).
Under `O=C(Nc1n[nH]c(C2CCCCC2)n1)C1CCCCC1` stands -5.77% (inactive); under `Nc1n[nH]c(C2CCCCC2)n1`, -1.74% (inactive); under `Nn1c(SCc2ccccc2F)nnc1-c1ccncc1`, 1.35% (inactive).
Under `CCOC(=O)c1sc(NC(=O)Cn2nnc3sc4c(c3c2=O)CCCC4)nc1C` stands -3.69% (inactive); under `Cn1c(CNC(=O)c2ccco2)nnc1SCC(=O)Nc1cccc(Br)c1`, 7.38% (inactive); under `C=CCn1c(CNC(=O)c2ccco2)nnc1SCC(=O)Nc1cccc(F)c1`, 14.5% (inactive).
For the molecule `CCCn1cnc2c(=S)nc(N)[nH]c21`, the inhibition is 16.6% (inactive).
The value for `CC(C)c1ccc(-c2nc(N3CCCCCC3)nc3n[nH]c(N)c23)cc1` was 35.4% (inactive); that for `c1ccc(-c2nnc(N3CCOCC3)nc2-c2ccccc2)cc1` was 5.71% (inactive).
Under `COc1ccc(N2CCN(c3nc(Cl)nc(N4CCOCC4)n3)CC2)cc1` stands 11.3% (inactive); under `Nc1nc(N2CCOCC2)nc2ccccc12`, -12% (inactive).
The value for `COc1ccc(-c2cc(C(F)(F)F)nc(N3CCOCC3)n2)cc1` was 4.95% (inactive); that for `CC(C)c1ccc(-c2nc(N3CCCC3)nc3n[nH]c(N)c23)cc1` was 27.7% (inactive).
In the case of `COCCNC(=S)NNc1ccccc1[N+](=O)[O-]`, the inhibition is 0.4% (inactive).
Regarding `CC(C)=NOc1nc(N2CCOCC2)nc(N2CCOCC2)n1`, the inhibition was -6.17% (inactive).
For the molecule `CCOC(=O)Cn1nnnc1CN(Cc1ccccc1)Cc1cc2cc(CC)ccc2[nH]c1=O`, the inhibition was -7.17% (inactive).
For the molecule `CCOC(=O)c1sc(NC(=O)CC)c(C#N)c1C`, the inhibition is -11.2% (inactive).
The value for `O=C(CN1C(=O)CCC1=O)Nc1ccc(Cc2ccc(NC(=O)CN3C(=O)CCC3=O)cc2)cc1` was 1.75% (inactive); that for `O=C(Cn1cnc2cc([N+](=O)[O-])ccc2c1=O)Nc1ccc2c(c1)CCC2` was 25.1% (inactive); that for `COc1ccc(NC(=O)Cn2cnc3ccccc3c2=O)cc1OC` was 14.4% (inactive).
The value for `COC(=O)c1ccc(C)c(NC(=O)Cn2cnc3ccccc3c2=O)c1` was 54.1% (inactive).
Under `O=C(Cn1cnc2ccccc2c1=O)Nc1ccc2c(c1)OCCO2` stands 5.1% (inactive).
For `N#Cc1c(NC(=O)CCn2cnc3ccccc3c2=O)oc(-c2ccccc2)c1-c1ccccc1`, the inhibition was -1.46% (inactive).
Under `N#Cc1c(NC(=O)CSc2ccccn2)oc(-c2ccccc2)c1-c1ccccc1` stands 3.85% (inactive); under `Cc1ccc(NC(=O)Cn2nnc3ccccc3c2=O)cc1C`, -2.19% (inactive).
The value for `Cc1ccc(NC(=O)Cn2nnc3ccccc3c2=O)cc1` was -0.57% (inactive); that for `COC(=O)c1ccc(NC(c2ccc(Cl)cc2)P(=O)(OC)OC)cc1` (stereo unspecified) was 4.43% (inactive); that for `CS(=O)(=O)N(CC(=O)Nc1ccc(S(=O)(=O)N2CCCC2)cc1)c1ccccc1` was 1.45% (inactive).
Turning to `Cn1c(SCC(=O)C(C)(C)C)nnc1-c1ccc(F)cc1`, the inhibition was 0.55% (inactive).
Turning to `CN(O)/C=C/C(=O)c1ccc(Br)cc1`, the inhibition was -3.22% (inactive).
Under `C[C@@H]1C[C@H](O)c2cc(Cl)ccc2N1` stands 5.04% (inactive); under `CCOC(=O)C1(CCCc2ccccc2)CCN(C(=O)CCc2cnccn2)CC1`, -4.8% (inactive); under `COc1ccc(-c2cc(=O)oc3cc(OCC(C)=O)ccc23)cc1`, 10.9% (inactive).
The value for `CC(Oc1ccc2c(-c3ccccc3)cc(=O)oc2c1)C(=O)O` (stereo unspecified) was 36.3% (inactive); that for `N#C/C(=C\c1cn[nH]c1-c1ccccc1Br)C(=O)O` was 4.87% (inactive); that for `CCCc1cc(=O)n2[nH]c(NCc3ccccc3Cl)nc2n1` was 23% (inactive).
The value for `Cc1cccc(N(C(=O)c2csnn2)C(C(=O)NC(C)(C)C)c2cccs2)c1` (stereo unspecified) was 9.85% (inactive); that for `CCc1nc(N2CCN(C(C)=O)CC2)c(C#N)c2c1COC(C)(C)C2` was -49.5% (inactive); that for `O=C(c1cnn(-c2ccccc2)c1)c1ccccc1O` was -6.3% (inactive).
As for `O=C(c1cnn(C(=O)c2ccc(O)cc2)c1)c1ccccc1O`, the inhibition was -4.26% (inactive).
With `CCCc1nnc(SCc2ccc(OC)cc2)n1N`, the inhibition is 9.43% (inactive).
The value for `COc1ccc(-c2nc(-c3cccc(C(F)(F)F)c3)no2)cc1OC` was -5.65% (inactive); that for `Cc1cccc(NC(=O)COc2ccc(/C=C\c3[nH]c(=O)[nH]c(=O)c3[N+](=O)[O-])cc2)c1` was 23.7% (inactive).
As to `NC(=O)CSc1nc(-c2ccccc2)c(-c2ccccc2)o1`, the inhibition is -9.73% (inactive).
The value for `CNC(=O)CSc1nc(-c2ccccc2)c(-c2ccccc2)o1` was 3.38% (inactive); that for `CC(C)C(=O)Nc1ccc(NC(=O)c2ccccn2)cn1` was 7.94% (inactive).
For the molecule `CNC(=O)c1sccc1S(=O)(=O)Cc1c(Cl)cccc1Cl`, the inhibition is 0.44% (inactive).
Consider `CCOC(=O)c1sc(NC(=O)C2C3C=CC(C3)C2C(=O)O)nc1C` (stereo unspecified), for which the inhibition was 3.83% (inactive).
Take `CCOC(=O)c1c(NC(=O)C2CC2)sc(C)c1CC`: the inhibition was -1.68% (inactive).
The value for `COC(=O)c1cc(C)sc1NC(=O)C1C2C=CC(CC2)C1C(=O)O` (stereo unspecified) was 47% (inactive).
Under `CCOC(=O)c1c(NC(=O)C2C3C=CC(CC3)C2C(=O)O)sc(C)c1C` (stereo unspecified) stands 46.5% (inactive).
The value for `CCOCCCn1c(=O)c(NC(=O)c2ccc(OCC)cc2)c2n(c1=S)CCCCC2` was 10.1% (inactive).
As for `O=C(NC1CCCC1)C1C2C=CC3(CN(Cc4cccs4)C(=O)C13)O2` (stereo unspecified), the inhibition is -3.35% (inactive).
Turning to `O=C(NCC1CCCO1)C1C2C=CC3(CN(Cc4cccs4)C(=O)C13)O2` (stereo unspecified), the inhibition was 15.4% (inactive).
Turning to `Cc1ccc(S(=O)(=O)N(C)CCCC(=O)NC(C)(C)C)cc1`, the inhibition was -1.26% (inactive).
The value for `O=C1CN(S(=O)(=O)c2ccc(Cl)cc2)CC(=O)N1CCc1ccccc1` was -1.31% (inactive); that for `COc1ccc(C2=Nn3c(nnc3-c3ccccc3OC)SC2)cc1OC` was 26.3% (inactive).
Under `CCOc1ccc(C2=Nn3c(nnc3-c3ccccc3OC)SC2)cc1` stands 8.39% (inactive); under `CC(=O)Nc1nc(CCN2C(=O)c3ccccc3C2=O)cs1`, 0.9% (inactive); under `Cc1cccc2cc(C(c3nnnn3CC3CCCO3)N3CCCc4ccccc43)c(=O)[nH]c12` (stereo unspecified), 10.5% (inactive).
Under `CC(C)c1ccc(O)c(NC(=O)c2cccnc2)c1` stands 7.21% (inactive).

These data come from PubChem BioAssay AID1619 (SRMLSC, 2009).
